The text below walks through data of PubChem BioAssay (Tox21).

Test [1] is described as follows: qHTS assay to identify small molecule agonists of the hypoxia (HIF-1) signaling pathway - cell viability counter screen (AID 1224844; calls by dose curve; further: nearly all actives have a fitted effect of over 50% in size; further: potency means the concentration at half of the fitted maximal effect). The procedure, abridged:
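Cells (HRE-bla ME-180, 2,000 per well) sat 5 hrs at 37C, got compound for 17 hrs, were read for CCF4-AM FRET, and were finally lysed with CellTiter-Glo for a 30 min room-temperature luminescence read.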
A general note: In qHTS, concentration-response curves come from the screen itself.

Test [2] is described as follows: qHTS assay to identify small molecule agonists of H2AX (AID 1224845; active means well fitted activation curve with a large enough effect in the signal ratio in the repeat runs, not every such curve was filed as active; the % refers to the signal ratio; further: potency means the concentration at half of the fitted maximal effect). The procedure, abridged: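 Phospho-H2AX Ser139 measured by HTRF (ex 320 nm; em 665 and 620 nm) after 24 hr antibody incubation. Compounds, 15 concentrations, 0.76% DMSO, were applied to CHO-K1 cells for 3hr at 37C before lysis.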
Test [3] is described as follows: qHTS assay to identify small molecule agonists of H2AX - cell viability counter screen (AID 1224847; calls by dose curve; further: top concentration of the series differs between compounds; nearly all actives have a fitted effect of over 30% in size). The procedure, abridged:
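Wild-type CHO-K1 cells (10% FBS medium) were plated overnight at 37C, exposed to compounds at 15 concentrations for 3 hr at 37C (0.76% DMSO final), and viability was read as CellTiter-Glo luminescence after 30 min at room temperature.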

Test [4] is described as follows: qHTS assay to identify small molecule agonists of the estrogen related receptor (ERR) signaling pathway from Tox21 library (AID 1224849; calls by dose curve; further: nearly all actives have a fitted effect of over 15% in size). Conditions: ERR reporter cell line, ONE-Glo luciferase, 18 h; at 92.4 µM (top of the series) unless noted. The procedure, abridged: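 Screening used an NTP-provided ERR luciferase cell line. Compounds in DMSO were added 6 h after seeding and left 18 h at 37 C before a 30 min ONE-Glo step and luminescence reading.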

A short description of test [5]: qHTS RealTime-Glo MT Cell Viability Assay in HepG2 cells - 24 hour (AID 1224867). Further: nearly all actives have a fitted effect of over 50% in size. The procedure, abridged:
(§1)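 HepG2 suspension premixed with RealTime-Glo reagents is plated at 600 cells per well and left 5 h at 37 C/5% CO2. Compounds in DMSO then go in, and bioluminescence reflecting viable cell number is recorded over 40 h.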

Test [6] in a line: A CellTox Green Cytotoxicity Assay to monitor cytotoxicity in HEK293 cells - 0 hour (AID 1224869). Further: nearly all actives have a fitted effect of over 50% in size. Put shortly:
(§2)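 Fluorescence intensity, read at 0, 8, 16, 24, 32 and 40 h of compound treatment, reflected dye binding to DNA of dead HEK293 cells; compounds (23 nL, DMSO) were added 5 h after plating cells with reagent.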

Test [7] in a line: qHTS RealTime-Glo MT Cell Viability Assay in HepG2 cells - 40 hour (AID 1224870). Further: nearly all actives have a fitted effect of over 50% in size. Further: potency means the concentration at half of the fitted maximal effect. Put shortly: (§3)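 Real-time viability: cells seeded at 600 per well together with NanoLuc and cell-permeant prosubstrate, compounds added after 5 h incubation. Luminescence tracked at 0, 8, 16, 24, 32 and 40 h of exposure.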
A short description of test [8]: A CellTox Green Cytotoxicity Assay to monitor cytotoxicity in HEK293 cells - 40 hour (AID 1224871). Further: nearly all actives have a fitted effect of over 45% in size. Further: potency means the concentration at half of the fitted maximal effect. Put shortly: as §2
The nature of test [9]: qHTS RealTime-Glo MT Cell Viability Assay in HepG2 cells - 8 hour (AID 1224873). Further: nearly all actives have a fitted effect of over 55% in size. Put shortly:
as §3

Test [10] can be described thus: A CellTox Green Cytotoxicity Assay to monitor cytotoxicity in HEK293 cells - 24 hour (AID 1224875). Further: nearly all actives have a fitted effect of over 45% in size. Put shortly:
as §2

Test [11] in a line: A CellTox Green Cytotoxicity Assay to monitor cytotoxicity in HepG2 cells - 16 hour (AID 1224876). Further: nearly all actives have a fitted effect of over 45% in size. Further: potency means the concentration at half of the fitted maximal effect. The procedure, abridged: (§4)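 Using 1536-well format, dye-containing HepG2 suspension was seeded, allowed 5 h at 37 C/5% CO2, dosed by pintool with compounds, positive and negative controls, and imaged for fluorescence across 40 h.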
Test [12] can be described thus: qHTS RealTime-Glo MT Cell Viability Assay in HepG2 cells - 32 hour (AID 1224877). Further: nearly all actives have a fitted effect of over 55% in size. Further: potency means the concentration at half of the fitted maximal effect. Put shortly: as §1
Test [13] in a line: A CellTox Green Cytotoxicity Assay to monitor cytotoxicity in HepG2 cells - 24 hour (AID 1224878). Further: nearly all actives have a fitted effect of over 45% in size. Further: potency means the concentration at half of the fitted maximal effect. The procedure, abridged:
as §4

The nature of test [14]: A CellTox Green Cytotoxicity Assay to monitor cytotoxicity in HepG2 cells - 40 hour (AID 1224879). Further: nearly all actives have a fitted effect of over 40% in size. Further: potency means the concentration at half of the fitted maximal effect. Put shortly: as §4
Test [15] can be described thus: qHTS RealTime-Glo MT Cell Viability Assay in HEK293 cells - 32 hour (AID 1224868). Further: nearly all actives have a fitted effect of over 50% in size. Further: potency means the concentration at half of the fitted maximal effect. Put shortly:
(§5)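 Reads taken at 0, 8, 16, 24, 32 and 40 h from the same wells. HEK293 cells (600/well) carried RealTime-Glo reagents from seeding, with compound added after a 5 h settle at 37 C.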

Test [16] is described as follows: qHTS RealTime-Glo MT Cell Viability Assay in HEK293 cells - 16 hour (AID 1224872). Put shortly:
as §5

A short description of test [17]: qHTS RealTime-Glo MT Cell Viability Assay in HEK293 cells - 40 hour (AID 1224874). Further: nearly all actives have a fitted effect of over 50% in size. Further: potency means the concentration at half of the fitted maximal effect. Particulars: RealTime-Glo luminescence; max response: hits give low values. Put shortly:
(§6)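 Viable HEK293 cells reduce a cell-permeant prosubstrate; the product diffuses out and is consumed by NanoLuc in the medium to give light. Compounds went in after a 5 h incubation and plates were read over the treatment course.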

Test [18] can be described thus: qHTS RealTime-Glo MT Cell Viability Assay in HEK293 cells - 0 hour (AID 1224880). Put shortly: as §6
The nature of test [19]: qHTS assay to identify small molecule agonists of the hypoxia (HIF-1) signaling pathway (AID 1224846; active means well fitted activation curve with a large enough effect in the signal ratio in the repeat runs, not every such curve was filed as active; the % refers to the signal ratio). The procedure, abridged: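 A low-serum medium (0.5% dialyzed FBS) holding 2,000 HRE-bla ME-180 cells per well is preincubated for 5 hrs, dosed with compounds by pintool, and kept a further 17 hrs at 37C, 5% CO2 before CCF4-AM FRET detection of beta-lactamase.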
Test [20] is described as follows: qHTS assay to identify small molecule antagonists of the estrogen related receptor (ERR) signaling pathway from Tox21 library (AID 1224848). Further: nearly all actives have a fitted effect of over 50% in size. Further: potency means the concentration at half of the fitted maximal effect. Put shortly: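 Antagonist-mode screen of the Tox21 10K library in an NTP-provided ERR reporter cell line; 18 h compound exposure at 37 C, luminescence measured with ONE-Glo.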

Each structure is given as a SMILES string. Unmarked numbers belong to inactive results. Inconclusive results are not listed. Activity calls are given as the source filed them. Unless noted, the call rests on the fitted dose curve; in most records, active means well fitted curve in the direction sought with a large enough effect in the repeat runs; inconclusive means weak or mixed curves; inactive means no such curve, though single readings can be large; an effect the other way counts as inactive or inconclusive.
On the % scale 0 is the no-effect control and ±100 the full control effect.

`CN(C(=O)CCCOc1ccc2[nH]c(=O)ccc2c1)C1CCCCC1`: the Potency result in test [1], in test [2], in test [3], in test [5], in test [6] and in test [7] was “inactive” in each case. Also, the Potency entry in test [8], in [9], in test [10], in test [11], in test [12] and in test [13] was “inactive” throughout. In addition, in test [14], the Potency entry was “inactive”. The activity change, positive = activation in test [4] was -12.9% [at 42.5 µM].

In the case of `N#CCCNCCC#N`, the Potency entry in [1], in test [2], in [5], in [15], in [6] and in [7] was “inactive” throughout. Also, the Potency result in test [8], in test [16], in [9], in [10], in [11] and in [12] was “inactive” in each case. For the same compound, the Potency result in test [13], in test [14] and in test [18] was “inactive” in each case. In addition, in test [17], the max response was 6.76%.

For `C=CC(=O)OCC(C)OCC(C)OCC(C)OC(=O)C=C` (stereo unspecified), the Potency entry in test [1], in test [6], in test [10], in test [11] and in test [18] was “inactive” each time. Further, the Potency in [2] is 101 µM (active); in test [15], 43.6 µM (active); in test [8], 54.9 µM (active); in [17], 43.6 µM (active); in test [12], 54.9 µM (active); in test [13] it was 54.9 µM (active). Moreover, the Potency in test [14] is 49 µM (active).

For `O=C(CC(=O)c1ccccc1)c1ccccc1`, the Potency entry in test [1], in test [3], in test [20], in [5], in test [15] and in [6] was “inactive” each time. For the same compound, the Potency entry in [7], in [8], in test [10], in test [11], in [12] and in test [13] was “inactive” throughout. Moreover, the Potency result in test [14] and in [18] was “inactive” each time. Also, in test [19], the compound was called inactive. The activity change, positive = activation in test [4] was 58.5% (active). Further, the max response in [17] is -4.39%.

Regarding `Cn1c(N)nc2nc[nH]c2c1=O`, the Potency entry in test [1], in test [3], in test [5], in test [6], in test [7] and in [8] was “inactive” each time. For the same compound, the Potency entry in test [9], in test [10], in test [11], in test [12], in test [13] and in test [18] was “inactive” throughout. Also, the result in test [19] was inactive. Further, in test [14], the Potency was 21.6 µM (active).

Take `CC(C)c1ccccc1C(C)C`: the Potency entry in [1], in test [3], in test [5], in test [15], in test [6] and in [7] was “inactive” throughout. The Potency result in [8], in test [16], in test [9], in test [10], in [11] and in test [12] was “inactive” in each case. Besides, the Potency entry in test [13] and in test [14] was “inactive” in each case. Also, the outcome in test [19] was inactive. Moreover, in test [17], the max response is -23.5%.

`CCN(CC)CCOc1ccc2c(c1)C(=O)c1cc(OCCN(CC)CC)ccc1-2`: the Potency entry in test [1], in test [6], in test [9], in test [10] and in test [11] was “inactive” throughout. In addition, in test [19], the compound was called inactive. Also, the Potency in test [20] is 18.8 µM (active); in test [15], 13.4 µM (active); in test [17], 15.1 µM (active); in test [14], 26.8 µM (active). For the same compound, the activity change, positive = activation in [4] is -38.3% [at 42.5 µM].

Regarding `Nc1ccc(C(=O)Nc2ccccc2N)cc1`, the figures for the Potency in test [1], in test [7] and in test [14] were 12 µM (active), 13.4 µM (active) and 5.35 µM (active), respectively. The compound was classed as inactive in [19]. For the same compound, the Potency entry in test [3], in test [20], in test [5], in test [6], in test [8] and in test [9] was “inactive” in each case. Further, the Potency entry in [10] and in test [11] was “inactive” throughout. In addition, the activity change, positive = activation in test [4] was 21.9% [at 42.5 µM] (active).

In the case of `CN1CCC[C@@H]1c1cccnc1`, the Potency result in test [1], in test [2], in [3], in [5], in [15] and in [6] was “inactive” throughout. The Potency entry in [7], in test [8], in test [16], in [9], in test [10] and in test [12] was “inactive” each time. Also, the Potency entry in [13], in [14] and in test [18] was “inactive” each time. Moreover, in test [17], the max response was 7.25%.

On to `c1ccc(-c2nc[nH]c2-c2ccccc2)cc1`, for which the Potency entry in [1], in [2], in test [5], in [15], in test [6] and in test [7] was “inactive” each time. The Potency result in test [8], in [16], in test [9], in [10], in test [12] and in [18] was “inactive” each time. The max response in test [17] is -25%.

For the compound `CCOC(=O)C1=NN(c2ccccc2)C(=O)C1`, the Potency result in [1], in test [3], in test [5], in test [15], in test [6] and in test [7] was “inactive” throughout. Also, the Potency entry in test [8], in [9], in [10], in test [11], in test [12] and in test [13] was “inactive” each time. Moreover, the Potency result in test [14] and in [18] was “inactive” throughout. In addition, the compound was classed as inactive in test [19]. Besides, the max response in [17] was 1.57%.

As for `CC(=O)N(O)CCCCCNC(=O)CCC(=O)N(O)CCCCCNC(=O)CCC(=O)N(O)CCCCCN`, the Potency result in [1], in [3], in [5], in [6], in test [7] and in test [8] was “inactive” throughout. In addition, the Potency entry in [16], in test [9], in test [10], in test [11], in test [12] and in test [13] was “inactive” throughout. Moreover, the Potency entry in test [14] and in [18] was “inactive” in each case. Besides, the call in [19] was inactive. For the same compound, the Potency is 26.6 µM (active) in [20] and 21.3 µM (active) in test [17]. Moreover, the activity change, positive = activation in [4] was -34.7% [at 42.5 µM].

For the compound `CCCCCCc1ccc(N)cc1`, the Potency entry in test [1], in test [5], in [15], in test [6], in test [7] and in test [8] was “inactive” each time. The Potency entry in test [16], in test [9], in test [10], in test [12] and in test [18] was “inactive” throughout. Moreover, the result in test [19] was inactive. Moreover, the activity change, positive = activation in [4] is -26.6%. The max response in [17] is 4.72%. Also, the Potency in test [11], in test [13] and in test [14] was 49 µM (active) throughout.

Take `Oc1ccc(C(O)CNCCCCCCNCC(O)c2ccc(O)c(O)c2)cc1O` (stereo unspecified): the Potency entry in test [1], in [3], in test [20], in [5], in [15] and in [6] was “inactive” each time. Also, the Potency result in [7], in [8], in test [16], in [9], in [10] and in test [11] was “inactive” in each case. The Potency entry in test [12], in test [13] and in [14] was “inactive” throughout. For the same compound, the result in test [19] was inactive. Also, the activity change, positive = activation in test [4] was 1.29% [at 42.5 µM]. The max response in test [17] is 1.45%.
